HT1080NT lethal: kills 2HG-producing HT-1080-NT fibrosarcoma cells | HT-1080-NT fibrosarcoma viability, CellTiter-Glo ATP luminescence, 48 h | AID 686970 | hit rate 1.6% among 360,000 | Potency, µM (titrated, usually from 46.1 µM), inactives show top-dose activity, negative = less viability, usual class: cytotoxic;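 further: NT is the 2HG producing partner of a matched IDH1 knockdown line; 0% = DMSO-treated cells and -100% = media-only wells without cells; nearly all actives have a fitted effect of over 55% in size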
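Viability of the 2HG-overproducing fibrosarcoma line after 48 hours of compound exposure at 37 degrees C was determined by luminescence with CellTiter-Glo, and concentration-effect curves were then fitted and categorized.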
ATXN2 expr inh: reduces ATXN2 reporter expression in HEK-293 cells. HEK-293 ATXN2-luciferase reporter, luminescence, 24 h. Potency, µM (titrated, usually from 57 µM), inactives show at the top dose activity change, negative = inhibition, hits mostly inhibitors. hit rate 0.72% among 360,000; further: on the % scale 0 is the no-effect control and ±100 the full control effect; nearly all actives have a fitted effect of over 55% in size
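qHTS (up to 57 uM final) was run with 24 h compound exposure of reporter cells at 37 °C. Each well was multiplexed: SteadyGlo luminescence measured ATXN2-luciferase expression after a fluorogenic Gly-Phe-AFC viability readout (25 uM final).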
HT1080 IDH1KD tx: kills HT-1080 cells with IDH1 knockdown. HT-1080 IDH1 knockdown viability, ATP luminescence, 48 h. Potency, µM (titrated, usually from 46.1 µM), inactives show top-dose activity, negative = toxicity, hits mostly cytotoxic. hit rate 2% among 360,000. AID 686971;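 further: 0% = DMSO wells and -100% = cell-free medium wells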
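Cytotoxicity counter-line: IDH1KD HT-1080, 48 h, CellTiter-Glo. Curves classed by r2, magnitude and activity.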
KB-3-1 tox: KB-3-1 parental cell cytotoxicity. KB-3-1 viability, CellTiter-Glo ATP luminescence, 72 h. hit rate 1.4% among 400,000. Potency, µM (highest dose often 46.1 µM), hits mostly cytotoxic; further: on the % scale 0 is the no-effect control and ±100 the full control effect; nearly all actives have a fitted effect of over 60% in size
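Cells are dispensed, compounds pinned in, plates held at 37 °C for 72 h, then CellTiter-Glo is added and luminescence read after 10 minutes. Cell line: parental KB-3-1 in phenol-red-free DMEM, 10% FBS.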
KB-V1 MDR tox: KB-V1 MDR subline cytotoxicity. hit rate 3.4% among 400,000. Potency, µM (titrated, usually from 46.1 µM), actives largely listed as cytotoxic. KB-V1 MDR cells viability, CellTiter-Glo, 72 h. AID 1347076; further: on the % scale 0 is the no-effect control and ±100 the full control effect; nearly all actives have a fitted effect of over 60% in size
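KB-V1, DMEM (no phenol red) + 10% FBS; cpd pin-transferred, titration series; 72 h, 37 degrees C; CellTiter-Glo, luminescence. Data normalized, curve-fit.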
ATXN viability: cell viability loss in ATXN counter-screen; S2 cells (HEK-293 line with an ATXN2-luciferase reporter) viability, CellTiter-Fluor protease fluorescence, 24 h; Potency, µM (doses to about 56.7 µM), actives largely listed as cytotoxic; hit rate 0.49% among 400,000; AID 651635; further: nearly all actives have a fitted effect of over 40% in size
* marks the source's active call; other numbers are inactive results; i = inactive; ? = inconclusive; nt = no result given; ! = a repeat was not active. The list is not random: actives were taken first. Their share in the collection is about 6.2%. The call rests on the fitted dose curve; in most records, active means well fitted curve in the direction sought with a large enough effect; inconclusive means small, poorly fitted or top-dose-only effect, or another doubt; inactive means no such curve, though single readings can be large; an effect the other way counts as inactive or inconclusive. Potency means the concentration at half of the fitted maximal effect.

SMILES | HT1080NT lethal | ATXN2 expr inh | HT1080 IDH1KD tx | KB-3-1 tox | KB-V1 MDR tox | ATXN viability
COc1ccccc1-c1nnc(SC2CCc3ccccc3NC2=O)s1 (centres undefined) | 3% | 11% | -14% | i | 5.8µM* | i
COc1ccc(-c2nc(CSCC(=O)N3CCc4ccccc43)c(C)o2)cc1OC | 1% | -15% | -1% | i | i | i
CCOc1cc(C2Sc3ccccc3NC3=C2C(=O)c2ccccc23)ccc1O (centres undefined) | nt | ? | nt | i | i | 32µM*
O=C(NCC12CC3CC(CC(C3)C1)C2)c1cc2nc(-c3ccc(Cl)cc3)cc(C(F)(F)F)n2n1 | nt | -21% | nt | i | i | i
CS(=O)(=O)c1nc(-c2ccc(F)cc2)cc(C(F)(F)F)n1 | 21µM* | ? | 8.2µM* | ? | ? | ?
Cc1cc(C)c2cccc(NC(=S)NC(=O)c3ccccc3)c2n1 | 2.5µM* | 11% | 2.8µM* | i | ? | i
Cc1ccc2c(c1)nnn2C1CCN(S(=O)(=O)c2ccc3ccccc3c2)CC1 | ? | -11% | ? | i | 21µM* | i
Cc1cc(F)ccc1S(=O)(=O)N1CCCCC1CCNC(=O)C(=O)NCCN1CCOCC1 (centres undefined) | 6% | -10% | -1% | i | 16µM* | ?
CCOc1ccc(NC(=O)Nc2cccc(C(=O)O)c2)cc1 | ? | 1µM* | ? | i | ? | i
COc1ccc(-c2cc(-c3ccccc3O)[nH]n2)cc1OC | ? | 165% | ? | i | i | i
Cc1cc(NC(=O)c2ccc(S(=O)(=O)N(C)CC3CCCO3)cc2)no1 (centres undefined) | -17% | -25% | 2% | i | i | i
O=[N+]([O-])c1ccc(Oc2ccc(S(=O)(=O)Nc3ccccc3)cc2)cc1 | ? | -14% | ? | ? | i | i
Cc1ccc(C2CC2c2n[nH]c(=S)n2-c2cccc(C)c2)cc1 (centres undefined) | -17% | -1% | ? | i | ? | i
CCN(CC(=O)NCc1ccc(F)cc1)C(=O)COc1ccc(C)c(C)c1 | 1% | -5% | -2% | i | 18µM* | i
CCc1noc(C)c1C(=O)Nc1nc(-c2ccc(OC)c(OC)c2)cs1 | -11% | ? | -10% | i | 10µM* | ?
O=C(Nc1ccc(F)cc1F)c1ccc2c(O)c(S(=O)(=O)c3ccc(Cl)cc3)c(=O)[nH]c2c1 | nt | -4% | nt | i | i | i
C(=C\c1ccccc1)/CSc1nnc(-c2ccccc2)n1Cc1ccco1 | 7.1µM* | -8% | 7.1µM* | i | 18µM* | i
Cc1ccc(NS(=O)(=O)c2cc3c(cc2N2CCC2)NC(=O)CC3)cc1C | nt | nt | nt | i | i | nt
Cc1ccc(/C=C/C(=O)N2CCCC(C)C2)cc1 (centres undefined) | 17% | 2% | 10% | i | 16µM* | i
Cc1ccccc1NC(=S)N=Nc1c(O)n(C)c2ccc(S(=O)(=O)N3CCOCC3)cc12 | ? | -39% | 21µM* | ? | ? | i
C[C@H](NCc1ccc2c(c1)nc(NC(=O)c1ccc(-c3cn[nH]c3)s1)n2CCc1ccccc1)C(C)(C)C | nt | 1.9µM* | nt | nt | nt | nt
O=C(NC1CCCCC1)N1CCN(CCc2ccccc2)CC1 | 5% | -8% | 4% | i | 18µM* | i
COc1cc(-c2nn3c(COc4ccccc4)nnc3s2)cc(OC)c1OC | -14% | -23% | -5% | i | 5.2µM* | i
CCOC(=O)c1ccc(S(=O)(=O)Nc2ccccc2-c2nnn(CC)n2)cc1 | 5% | -9% | 4% | i | 16µM* | i
COc1cc(/C=C/c2ccc(O)cc2)cc(OC)c1 | -2% | 9% | -2% | i | i | i
SMILES | HT1080NT lethal | ATXN2 expr inh | HT1080 IDH1KD tx | KB-3-1 tox | KB-V1 MDR tox | ATXN viability
Cc1cccc(OCCNc2cc(N3CCN(CCO)CC3)ccc2[N+](=O)[O-])c1 | -4% | -18% | -9% | i | 18µM* | ?
CCOc1ccc(CCNC(=O)C2Cc3ccccc3N2C(=O)CC)cc1 (centres undefined) | nt | -6% | nt | i | i | i
CCc1nnc(NC(=O)CSc2nnc(C)n2-c2ccc(C)cc2)s1 | 8% | 2% | 5% | i | 21µM* | i
COCCCNC(=O)c1cc(Sc2ccc(F)cc2)nc2ccccc12 | -7% | 2% | -13% | i | ? | i
O=C(CN1C(=O)c2ccccc2S1(=O)=O)N1CCN(c2ccccc2F)CC1 | 1% | -25% | 4% | i | ? | ?
O=C(CCCN1C(=O)c2cccc3cccc(c23)C1=O)N1CCN(c2ccccc2O)CC1 | -4% | -22% | 1% | ? | 6.5µM* | i
COc1ccc(NC(=O)c2nc(C)c(C3(C)CC(c4ccccc4)=NO3)s2)cc1 (centres undefined) | ? | 7% | ? | 4.6µM* | ? | i
Cc1nc(NS(=O)(=O)c2ccc(Cl)s2)c2c3c(sc2n1)CCCC3 | ? | nt | ? | ? | 12µM* | i
CC(=O)Nc1nc(-c2ccc3c(c2)CCN3S(C)(=O)=O)cs1 | -1% | 53% | -3% | i | i | i
CN1CCN(CC(O)COc2ccc(C34CC5CC(CC(C5)C3)C4)cc2)CC1 (centres undefined) | 18µM* | -8% | 15µM* | ? | ? | i
COC(=O)c1sccc1S(=O)(=O)N1CCN(c2cccc(C)c2C)CC1 | nt | -17% | nt | i | i | i
CC(=O)Nc1ccc(OCC(O)CN2CCN(S(=O)(=O)c3ccc(NC(C)=O)cc3)CC2)cc1 (centres undefined) | 0% | -2% | 0% | i | i | i
COc1cc(SC)ccc1C(=O)Nc1ccccc1 | -10% | 58% | ? | i | ? | i
COc1cc(NC(=O)c2cccnc2)ccc1NC(=O)c1ccccc1Cl | 13% | -1% | 0% | i | i | i
Cc1ccccc1OCCCSc1nc2ccccc2[nH]1 | -19% | -3% | -24% | ? | 12µM* | ?
Cc1ccc(Cn2c(=O)c3cccnc3n(CC(=O)Nc3cc(Cl)ccc3C)c2=O)cc1 | nt | -6% | nt | i | i | i
CCc1ccc2oc(C(=O)Nc3cc(C)ccc3C)cc(=O)c2c1 | nt | -6% | nt | i | i | i
COc1ccc2nc(NC(=O)c3cc(=O)c4cc(C)cc(C)c4o3)sc2c1 | nt | 1% | nt | i | i | i
COc1ccc(CNC(=O)C[C@H]2C(=O)N(Cc3ccc(OC)cc3)C[C@@H]2Cc2ccccc2)cc1 | 0% | ? | 0% | i | 13µM*! | ?
Cc1ncc2c(c1CNC(=O)c1ccccc1F)CCN(C(=O)c1[nH]c3ccc(Cl)cc3c1C)C2 | nt | nt | nt | nt | nt | i

Compound activity deposited in PubChem by National Center for Advancing Translational Sciences (NCATS).
